Measured values as given in PubChem BioAssay AID1974 (The Scripps Research Institute Molecular Screening Center, 2009).
About 3,200 (1.1%) of roughly 300,000 compounds were called active.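 The calls were made as follows: active = inhibition above the campaign mean inhibition plus 3 SD (cut at about 35% in these data); inactive = the rest.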 Only a selection was taken, and actives are over-represented in it overall.

These compounds were tested against Glutathione S-transferase omega-1 (Homo sapiens) (UniProt P78417) (assay: human GSTO1 enzyme inhibition – biochemical, fluorescence polarization, counter-screen for RBBP9 inhibitor project, primary screen (AID 1974;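 also: 0% = GSTO1-1 with DMSO and 100% = wells lacking GSTO1-1 enzyme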)). Details: recombinant GSTO1, activity-based probe fluorescence polarization; at 5.96 µM; active compounds read high.
Glutathione S-transferase omega-1 (Homo sapiens), sequence (P78417 whole entry, looked up): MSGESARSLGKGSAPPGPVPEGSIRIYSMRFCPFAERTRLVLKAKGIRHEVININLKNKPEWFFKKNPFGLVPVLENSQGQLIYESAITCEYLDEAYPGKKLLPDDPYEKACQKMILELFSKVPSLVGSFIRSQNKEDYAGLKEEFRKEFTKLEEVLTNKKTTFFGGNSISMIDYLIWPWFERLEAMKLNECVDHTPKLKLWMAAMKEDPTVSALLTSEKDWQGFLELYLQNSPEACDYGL

SMILES	inhibition
COc1cc(Cn2c(N)c(C(=O)NCc3ccco3)c3nc4ccccc4nc32)cc(OC)c1OC	-1.75% (inactive)
CCCCCCN=C(CC)c1c(O)n(CCCC)c(=O)[nH]c1=O	-0.65% (inactive)
COc1cccc(N2C(=O)NC(=O)/C(=C\c3cn(C)c4ccccc34)C2=O)c1	-0.1% (inactive)
CCN(CC)CCOC(=O)c1cc2cc(COC)ccc2o1	0.13% (inactive)
O=c1c2ccccc2nc(/C=C/c2ccco2)n1-c1ccccc1O	-8.4% (inactive)
O=C1NC(=O)N(CCc2ccc(F)cc2)C(=O)/C1=C/C=C/c1ccccc1	-7.53% (inactive)
Cc1ccc(N2C(=O)NC(=O)C(CCc3ccncc3)(Cc3cccc(Cl)c3Cl)C2=O)cc1 (stereo not given)	-2.83% (inactive)
CCOC(=O)c1c(N)n(Cc2ccccc2)c2nc3ccccc3nc12	77.2% (active)
CCN1c2nc3c(C)cccn3c(=O)c2CC2(C(=O)N(C)C(=O)N(C)C2=O)C1C (stereo not given)	-4.29% (inactive)
N#CC1=C(N)Oc2c(c(=O)oc3ccccc23)C1c1ccccc1OC(=O)c1cccs1 (stereo not given)	-8.89% (inactive)
COc1cc2nc(N3CCN(C(=O)[C@@H]4CCCO4)CC3)nc(N)c2cc1OC	3.62% (inactive)
O=C1NC(=O)N(Cc2ccco2)C(=O)/C1=C\c1cccn1CCOc1ccccc1	18.6% (inactive)
O=C1NC(=O)N(c2ccccc2)C(=O)/C1=C/c1ccc([N+](=O)[O-])s1	38.7% (active)
CCNc1nc2[nH]c(=O)c3c(c2s1)OC(N)=C(C#N)C3c1cccs1 (stereo not given)	40.5% (active)
Cc1cc(C)cc(NC(=S)NC2CC3CCCC(C2)N3Cc2cccs2)c1 (stereo not given)	0.82% (inactive)
Cc1ccc(-n2c(-c3ccc([N+](=O)[O-])cc3)nc3ccccc3c2=O)cc1	5.91% (inactive)
O=C(O)COc1ccccc1/C=C1\C(=O)NC(=O)N(CCC2=CCCCC2)C1=O	41.1% (active)
CC(=O)Nc1ccccc1C(=O)OCC(=O)c1cccc2ccccc12	-2.14% (inactive)
CCOC(=O)c1c(N)n(CCN2CCOCC2)c2nc3ccccc3nc12	-0.71% (inactive)
Cc1cccc(N2C(=O)NC(=O)/C(=C\c3cnn(-c4ccccc4)c3)C2=O)c1	-2.05% (inactive)
